Assay results: PubChem BioAssay (EPA / NIEHS)
Records with an inconclusive call do not appear. Active and inactive are the calls of the source. The calls were made as follows, unless noted: active = hit-call score of the fitted dose curve at least 0.9, where 1 is the maximum; inconclusive = response in the unintended direction; inactive = score below 0.9.

Experiments:
[1] = TOX21_p53_BLA_p2_viability: Viability Assessment in the Tox21 HCT-116 p53 Agonism Beta-lactamase Assay, Phase 2 (AID 2283591);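 also: compound exposure lasted 16 h at 37 °C; actives lower the ATP signal meaning cytotoxicity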
In short: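 HCT116 p53-bla cells, 4000/well, dosed after 5 h plating (217-fold dilution of DMSO stocks) and incubated 16 h at 37C. Viability taken as cellular ATP by CellTiter-Glo luminescence after 30 min RT; signal loss marks cytotoxicity.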

[2] = molecular target: Cellular tumor antigen p53 (Homo sapiens) (UniProt P04637); experiment: TOX21_p53_BLA_p2_ratio: Tox21 HCT-116 p53 Agonism Beta-lactamase Assay, Ratio, Phase 2 (AID 2283592)
In short: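 In this cell-based reporter format, HCT116 cells were dosed with chemicals delivered from DMSO by 217-fold dilution and incubated 16 h at 37C. Emission at 460 and 530 nm after 2 h CCF4-AM loading provided the ratio, fitted upward versus DMSO.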

[3] = TOX21_p53_BLA_p3_viability: Viability Assessment in the Tox21 HCT-116 p53 Agonism Beta-lactamase Assay, Phase 3 (AID 2283593);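 also: cells exposed to compound for 16 h before reading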
In short: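 HCT116 cells, 4000/well, dosed 5 h after plating by pin transfer (217-fold dilution from DMSO stock) and incubated 16 h at 37C, 5% CO2. Viability read as ATP luminescence with CellTiter-Glo after 30 min at room temperature.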

[4] = molecular target: Cellular tumor antigen p53 (Homo sapiens) (UniProt P04637); experiment: TOX21_p53_BLA_p5_ratio: Tox21 HCT-116 p53 Agonism Beta-lactamase Assay, Ratio, Phase 5 (AID 2283599)
In short: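 HCT-116 p53-bla cells (4000/well) plated 5 h, dosed with compound (217-fold DMSO dilution) for 16 h at 37 C; CCF4-AM substrate 2 h at room temperature. Activity is the 460/530 nm emission ratio (405 nm excitation), fitted in gain-of-signal direction versus DMSO.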

[5] = TOX21_p53_BLA_p5_viability: Viability Assessment in the Tox21 HCT-116 p53 Agonism Beta-lactamase Assay, Phase 5 (AID 2283600)
In short: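 Compounds, pinned from DMSO at 217-fold dilution, were left on the cells for 16 h. The viability endpoint was ATP content measured by CellTiter-Glo luminescence, where falling signal reflects cytotoxicity.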

[6] = molecular target: Cellular tumor antigen p53 (Homo sapiens) (UniProt P04637); experiment: TOX21_p53_BLA_p4_ratio: Tox21 HCT-116 p53 Agonism Beta-lactamase Assay, Ratio, Phase 4 (AID 2283601)
In short: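 HCT-116 p53 beta-lactamase reporter cells (4000/well) preincubated 5 h, then compound (217-fold dilution of DMSO stock) for 16 h at 37C. CCF4-AM substrate added 2 h at room temperature; 460/530 nm emission ratio fitted upward versus DMSO.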

[7] = CCTE_Harrill_HTTr_Viability_MCF7: CCTE's 6-hour Cell Viability Assessment for the High-Throughput Transcriptomics (HTTr) Platform, in MCF-7 cells cultured in DMEM + 10% fetal bovine serum, Harrill Lab (AID 2284010; active = hit-call score of the fitted dose curve at least 0.9, where 1 is the maximum; inactive = score below 0.9)
In short: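 Cells were dosed with chemicals in an eight-point dilution series, imaged 6 hours later for propidium iodide uptake, and the endpoint was analyzed by bidirectional fitting against DMSO as negative control.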

[8] = CCTE_Harrill_HTTr_Apoptosis_MCF7: CCTE's 6-hour Apoptosis Assessment for the High-Throughput Transcriptomics (HTTr) Platform, in MCF-7 cells cultured in DMEM + 10% fetal bovine serum, Harrill Lab (AID 2284011; active = hit-call score of the fitted dose curve at least 0.9, where 1 is the maximum; inactive = score below 0.9)
In short: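 Read-out: CellEvent Caspase 3/7 Green signal by high content imaging, gain-of-signal indicating apoptosis. MCF-7 cells, DMEM + 10% FBS, eight-point dilution series, 6 h exposure. Curves fitted bidirectionally relative to DMSO negative control.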

Measured: outcome

Chain of Cellular tumor antigen p53 (Homo sapiens) (P04637 whole entry, looked up): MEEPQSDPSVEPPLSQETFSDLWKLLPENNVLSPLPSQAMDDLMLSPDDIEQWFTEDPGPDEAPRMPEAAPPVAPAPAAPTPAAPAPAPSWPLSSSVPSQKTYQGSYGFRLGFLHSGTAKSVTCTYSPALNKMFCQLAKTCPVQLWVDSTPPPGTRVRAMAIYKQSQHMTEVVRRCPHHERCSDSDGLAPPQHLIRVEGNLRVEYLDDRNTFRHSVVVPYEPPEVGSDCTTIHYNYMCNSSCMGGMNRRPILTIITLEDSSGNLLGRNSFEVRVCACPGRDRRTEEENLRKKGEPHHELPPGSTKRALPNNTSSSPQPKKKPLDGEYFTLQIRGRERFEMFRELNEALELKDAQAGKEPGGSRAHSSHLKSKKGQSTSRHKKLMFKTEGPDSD

CCOC(=O)c1ccc(NC(=O)CN2CCCCC2)cc1
inactive: [1] | [2] | [3] | [4] | [5]

N[C@H]1C(O)O[C@H](CO)[C@@H](O)[C@@H]1O (stereo not given in full)
inactive: [1] | [2] | [3] | [4] | [5]

c1cnccn1
inactive: [1] | [2] | [3] | [4] | [5]

Cn1c(=O)c2[nH]c(Br)nc2n(C)c1=O
not listed: [7] | [8]
inactive: all other assays above

CC(C)(C)OC=O
not listed: [7] | [8]
inactive: all other assays above

COc1ccccc1OCC(O)COC(N)=O (stereo not given)
not listed: [6]
inactive: all other assays above

Cc1[nH]cnc1CN1CCc2c(c3ccccc3n2C)C1=O
not listed: [7] | [8]
inactive: all other assays above

CC(C)CCC[C@@H](C)[C@H]1CC[C@H]2[C@@H]3CC=C4C[C@@H](O)CC[C@]4(C)[C@H]3CC[C@]12C
inactive: [1] | [2] | [3] | [4] | [6]
